# In ChEMBL document CHEMBL2218924, “A broad activity screen in support of a chemogenomic map for kinase signalling research and drug discovery” (Biochem J, 2013):
# Experiments:
# [1] = target: T1, Ephrin type-A receptor 3 (Homo sapiens) (UniProt P29320); conditions: at 10 µM
# T1 sequence (whole entry): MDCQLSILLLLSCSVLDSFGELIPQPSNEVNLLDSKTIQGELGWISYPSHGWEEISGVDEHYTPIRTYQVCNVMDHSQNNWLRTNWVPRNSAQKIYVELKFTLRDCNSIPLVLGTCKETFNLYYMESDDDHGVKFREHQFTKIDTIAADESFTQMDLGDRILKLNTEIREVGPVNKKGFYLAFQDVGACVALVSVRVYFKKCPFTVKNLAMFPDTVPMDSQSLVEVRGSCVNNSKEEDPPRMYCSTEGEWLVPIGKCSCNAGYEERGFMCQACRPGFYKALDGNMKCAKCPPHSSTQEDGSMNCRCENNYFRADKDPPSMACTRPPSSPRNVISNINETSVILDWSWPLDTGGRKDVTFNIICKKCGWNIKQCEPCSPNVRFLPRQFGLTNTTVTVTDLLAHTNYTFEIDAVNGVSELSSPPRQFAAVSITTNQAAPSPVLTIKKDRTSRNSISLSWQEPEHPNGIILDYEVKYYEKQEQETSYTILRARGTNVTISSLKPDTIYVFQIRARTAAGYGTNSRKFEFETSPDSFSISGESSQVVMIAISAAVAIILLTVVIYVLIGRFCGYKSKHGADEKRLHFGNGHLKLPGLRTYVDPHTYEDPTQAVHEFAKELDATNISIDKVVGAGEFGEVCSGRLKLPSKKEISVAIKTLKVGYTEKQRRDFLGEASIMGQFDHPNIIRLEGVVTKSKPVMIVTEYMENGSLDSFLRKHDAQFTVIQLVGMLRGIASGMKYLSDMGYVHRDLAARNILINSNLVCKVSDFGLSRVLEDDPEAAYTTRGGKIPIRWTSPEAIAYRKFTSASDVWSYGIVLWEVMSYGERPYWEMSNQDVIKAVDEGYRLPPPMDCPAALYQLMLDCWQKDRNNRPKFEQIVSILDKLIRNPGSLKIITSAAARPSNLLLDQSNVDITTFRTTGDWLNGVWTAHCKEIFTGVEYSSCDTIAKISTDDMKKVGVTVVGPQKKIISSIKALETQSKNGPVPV
# [2] = target: Ephrin type-A receptor 4 (Homo sapiens) (UniProt P54764); conditions: at 1 µM
# Ephrin type-A receptor 4 (Homo sapiens), sequence (P54764 whole entry): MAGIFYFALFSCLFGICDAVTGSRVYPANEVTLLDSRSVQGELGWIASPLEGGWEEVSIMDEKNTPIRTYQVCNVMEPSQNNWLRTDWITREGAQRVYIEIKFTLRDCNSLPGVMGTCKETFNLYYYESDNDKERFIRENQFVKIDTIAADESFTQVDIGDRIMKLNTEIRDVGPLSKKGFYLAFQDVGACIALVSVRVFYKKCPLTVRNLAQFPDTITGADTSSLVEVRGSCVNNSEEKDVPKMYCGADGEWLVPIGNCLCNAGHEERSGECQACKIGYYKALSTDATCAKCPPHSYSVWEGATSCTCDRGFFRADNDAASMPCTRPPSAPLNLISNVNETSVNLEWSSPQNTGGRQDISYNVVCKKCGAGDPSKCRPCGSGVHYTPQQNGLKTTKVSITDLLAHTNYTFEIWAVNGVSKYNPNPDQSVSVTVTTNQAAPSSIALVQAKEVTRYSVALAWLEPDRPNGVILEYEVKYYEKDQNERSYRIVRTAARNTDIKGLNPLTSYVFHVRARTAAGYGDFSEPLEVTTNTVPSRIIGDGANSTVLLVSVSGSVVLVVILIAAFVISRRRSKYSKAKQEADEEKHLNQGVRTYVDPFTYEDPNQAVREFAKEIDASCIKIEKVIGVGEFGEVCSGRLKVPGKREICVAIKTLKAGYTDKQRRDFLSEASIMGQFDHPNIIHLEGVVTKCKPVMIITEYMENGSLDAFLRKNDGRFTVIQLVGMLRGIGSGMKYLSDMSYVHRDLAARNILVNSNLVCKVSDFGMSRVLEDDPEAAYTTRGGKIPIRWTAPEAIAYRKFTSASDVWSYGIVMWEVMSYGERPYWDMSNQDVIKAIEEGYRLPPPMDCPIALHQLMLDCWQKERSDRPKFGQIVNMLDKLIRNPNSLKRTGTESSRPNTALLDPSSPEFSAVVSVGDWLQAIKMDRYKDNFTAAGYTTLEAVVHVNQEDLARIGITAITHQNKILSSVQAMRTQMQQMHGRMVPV
# [3] = target: Ephrin type-A receptor 4 (Homo sapiens) (UniProt P54764); conditions: at 10 µM
# [4] = target: Ephrin type-A receptor 5 (Homo sapiens) (UniProt P54756); conditions: at 1 µM
# Ephrin type-A receptor 5 (Homo sapiens), sequence (P54756 whole entry): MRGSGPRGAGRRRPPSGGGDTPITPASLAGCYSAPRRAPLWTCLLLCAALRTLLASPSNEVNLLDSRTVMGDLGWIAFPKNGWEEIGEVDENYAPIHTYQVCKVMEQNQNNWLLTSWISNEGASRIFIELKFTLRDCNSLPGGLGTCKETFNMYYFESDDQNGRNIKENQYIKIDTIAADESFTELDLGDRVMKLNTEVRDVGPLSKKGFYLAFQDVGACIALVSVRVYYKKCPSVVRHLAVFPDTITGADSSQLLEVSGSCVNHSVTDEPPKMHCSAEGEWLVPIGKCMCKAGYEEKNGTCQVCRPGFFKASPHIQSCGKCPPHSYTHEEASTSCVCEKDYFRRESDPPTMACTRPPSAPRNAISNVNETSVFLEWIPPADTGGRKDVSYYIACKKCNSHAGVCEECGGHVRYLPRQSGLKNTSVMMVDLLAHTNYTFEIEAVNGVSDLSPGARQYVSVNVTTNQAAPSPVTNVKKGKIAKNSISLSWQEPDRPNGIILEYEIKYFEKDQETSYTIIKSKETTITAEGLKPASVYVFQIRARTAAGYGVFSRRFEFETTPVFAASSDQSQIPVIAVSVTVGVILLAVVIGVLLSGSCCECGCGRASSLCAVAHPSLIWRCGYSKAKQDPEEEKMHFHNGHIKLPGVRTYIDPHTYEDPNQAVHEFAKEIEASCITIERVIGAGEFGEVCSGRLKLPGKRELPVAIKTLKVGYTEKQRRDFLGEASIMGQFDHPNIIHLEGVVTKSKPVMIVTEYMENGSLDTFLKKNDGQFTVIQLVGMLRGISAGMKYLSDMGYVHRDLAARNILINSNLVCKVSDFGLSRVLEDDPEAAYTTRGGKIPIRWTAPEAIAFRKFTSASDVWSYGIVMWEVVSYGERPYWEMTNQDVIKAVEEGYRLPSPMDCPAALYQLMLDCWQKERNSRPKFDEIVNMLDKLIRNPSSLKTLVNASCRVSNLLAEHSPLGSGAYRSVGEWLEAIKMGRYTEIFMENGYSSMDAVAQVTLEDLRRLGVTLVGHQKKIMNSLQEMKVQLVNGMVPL
# [5] = target: Ephrin type-A receptor 5 (Homo sapiens) (UniProt P54756); conditions: at 10 µM
# [6] = target: Ephrin type-A receptor 7 (Homo sapiens) (UniProt Q15375); conditions: at 1 µM
# Ephrin type-A receptor 7 (Homo sapiens), sequence (Q15375 28-998 limits assumed): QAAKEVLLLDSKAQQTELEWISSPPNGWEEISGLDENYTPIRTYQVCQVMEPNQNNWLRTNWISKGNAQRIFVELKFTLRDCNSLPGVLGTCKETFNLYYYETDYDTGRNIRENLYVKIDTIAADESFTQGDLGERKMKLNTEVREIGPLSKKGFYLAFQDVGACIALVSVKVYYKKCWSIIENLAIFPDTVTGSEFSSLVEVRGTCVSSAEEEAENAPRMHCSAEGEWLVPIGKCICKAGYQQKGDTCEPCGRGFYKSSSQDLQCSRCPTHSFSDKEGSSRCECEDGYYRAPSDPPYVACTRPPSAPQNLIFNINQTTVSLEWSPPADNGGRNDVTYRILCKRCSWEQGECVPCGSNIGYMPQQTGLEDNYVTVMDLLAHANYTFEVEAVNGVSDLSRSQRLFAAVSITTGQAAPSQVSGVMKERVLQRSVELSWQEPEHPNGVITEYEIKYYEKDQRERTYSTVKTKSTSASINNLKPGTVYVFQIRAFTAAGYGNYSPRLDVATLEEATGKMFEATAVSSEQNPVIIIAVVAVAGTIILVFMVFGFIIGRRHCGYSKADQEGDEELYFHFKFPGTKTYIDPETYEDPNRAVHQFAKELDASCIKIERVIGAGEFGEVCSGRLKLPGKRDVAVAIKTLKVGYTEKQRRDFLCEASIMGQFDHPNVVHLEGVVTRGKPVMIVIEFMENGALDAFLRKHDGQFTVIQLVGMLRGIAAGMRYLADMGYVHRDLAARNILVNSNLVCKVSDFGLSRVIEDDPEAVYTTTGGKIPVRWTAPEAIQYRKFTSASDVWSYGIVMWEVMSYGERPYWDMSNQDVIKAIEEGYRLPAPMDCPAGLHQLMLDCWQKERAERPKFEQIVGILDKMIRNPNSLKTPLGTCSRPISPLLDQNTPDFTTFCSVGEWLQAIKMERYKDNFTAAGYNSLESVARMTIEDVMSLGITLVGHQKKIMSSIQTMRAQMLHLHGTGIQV
# [7] = target: Ephrin type-A receptor 7 (Homo sapiens) (UniProt Q15375); conditions: at 10 µM
# [8] = target: T2, Ephrin type-A receptor 8 (Homo sapiens) (UniProt P29322); conditions: at 1 µM
# T2 sequence (whole entry): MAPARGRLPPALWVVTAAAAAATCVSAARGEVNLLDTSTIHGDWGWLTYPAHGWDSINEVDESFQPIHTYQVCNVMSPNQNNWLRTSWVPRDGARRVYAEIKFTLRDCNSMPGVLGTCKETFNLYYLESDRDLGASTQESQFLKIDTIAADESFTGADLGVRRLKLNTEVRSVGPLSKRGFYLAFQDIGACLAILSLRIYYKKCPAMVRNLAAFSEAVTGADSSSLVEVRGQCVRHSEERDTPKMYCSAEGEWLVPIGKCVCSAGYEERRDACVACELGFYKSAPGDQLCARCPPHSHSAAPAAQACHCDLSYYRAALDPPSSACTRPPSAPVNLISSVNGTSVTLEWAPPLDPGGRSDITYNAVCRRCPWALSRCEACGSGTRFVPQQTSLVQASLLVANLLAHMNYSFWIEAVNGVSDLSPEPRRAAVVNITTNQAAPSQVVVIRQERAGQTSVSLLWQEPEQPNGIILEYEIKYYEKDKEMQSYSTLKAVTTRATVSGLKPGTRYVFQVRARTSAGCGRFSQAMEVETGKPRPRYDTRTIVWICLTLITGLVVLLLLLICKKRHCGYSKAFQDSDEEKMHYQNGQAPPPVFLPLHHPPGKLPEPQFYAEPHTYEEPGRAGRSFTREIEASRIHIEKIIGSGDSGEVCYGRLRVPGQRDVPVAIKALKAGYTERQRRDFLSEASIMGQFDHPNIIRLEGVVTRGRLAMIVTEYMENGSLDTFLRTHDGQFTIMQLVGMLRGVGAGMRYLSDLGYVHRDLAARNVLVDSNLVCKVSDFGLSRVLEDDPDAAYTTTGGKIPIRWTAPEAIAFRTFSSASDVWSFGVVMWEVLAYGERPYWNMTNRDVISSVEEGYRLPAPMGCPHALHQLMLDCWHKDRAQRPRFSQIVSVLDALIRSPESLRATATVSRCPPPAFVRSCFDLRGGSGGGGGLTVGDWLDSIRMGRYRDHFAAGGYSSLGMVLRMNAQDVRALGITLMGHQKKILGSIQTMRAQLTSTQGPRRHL
# [9] = target: T2, Ephrin type-A receptor 8 (Homo sapiens); conditions: at 10 µM
# [10] = target: T3, Ephrin type-B receptor 1 (Homo sapiens) (UniProt P54762); conditions: at 1 µM
# T3 sequence (whole entry): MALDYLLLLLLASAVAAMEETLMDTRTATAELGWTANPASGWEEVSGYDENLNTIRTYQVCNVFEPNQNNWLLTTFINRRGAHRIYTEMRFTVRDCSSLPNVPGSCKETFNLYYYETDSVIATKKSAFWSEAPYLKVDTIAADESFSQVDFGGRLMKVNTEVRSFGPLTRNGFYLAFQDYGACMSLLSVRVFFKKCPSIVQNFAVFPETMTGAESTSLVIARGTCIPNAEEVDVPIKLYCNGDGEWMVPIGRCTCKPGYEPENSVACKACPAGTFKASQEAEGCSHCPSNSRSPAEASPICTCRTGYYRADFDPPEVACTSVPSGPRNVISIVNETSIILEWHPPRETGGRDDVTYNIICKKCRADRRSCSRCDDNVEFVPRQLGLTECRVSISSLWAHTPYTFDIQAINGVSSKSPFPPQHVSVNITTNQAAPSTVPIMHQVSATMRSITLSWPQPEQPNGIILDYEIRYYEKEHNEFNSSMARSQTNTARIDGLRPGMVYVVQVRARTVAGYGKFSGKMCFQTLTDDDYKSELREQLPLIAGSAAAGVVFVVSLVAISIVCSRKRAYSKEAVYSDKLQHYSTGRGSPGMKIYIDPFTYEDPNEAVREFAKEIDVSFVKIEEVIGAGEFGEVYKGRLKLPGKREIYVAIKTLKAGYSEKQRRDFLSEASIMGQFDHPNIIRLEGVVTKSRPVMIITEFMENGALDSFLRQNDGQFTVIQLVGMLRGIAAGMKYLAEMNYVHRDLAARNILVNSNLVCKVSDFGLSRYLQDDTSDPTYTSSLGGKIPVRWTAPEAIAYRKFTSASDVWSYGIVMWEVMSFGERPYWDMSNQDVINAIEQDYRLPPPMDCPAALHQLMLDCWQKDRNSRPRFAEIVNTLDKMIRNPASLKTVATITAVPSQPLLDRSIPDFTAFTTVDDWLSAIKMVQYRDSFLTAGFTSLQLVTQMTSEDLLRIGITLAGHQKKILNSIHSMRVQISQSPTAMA
structure (smiles),measurement,setting,value
COc1ccc(C(=O)Nc2sc3c(c2C(N)=O)CCCC3)cc1OC,residual activity,[1],89%
same,residual activity,[2],112%
same,residual activity,[3],95%
same,residual activity,[4],94%
same,residual activity,[5],108%
same,residual activity,[6],92%
same,residual activity,[7],87%
same,residual activity,[8],107%
same,residual activity,[9],85%
same,residual activity,[10],83%
